Measurements from PubChem BioAssay (NCATS).
Values joined by “and” are separate entries in the source; they are usually repeats but may differ in a detail not shown here. Equal entries are not always repeated. Records with an inconclusive call do not appear. A call without a number means that no potency is given here. Active and inactive are the calls of the source. Unless noted, the call rests on the fitted dose curve; in most records, active means well fitted curve in the direction sought with a large enough effect; inconclusive means small, poorly fitted or top-dose-only effect, or another doubt; inactive means no such curve, though single readings can be large; an effect the other way counts as inactive or inconclusive.

Tests used:
[1] = qHTS assay for measurement of the activity of small molecule inhibitors on Zika virus induced Caspase-3 activity in human astrocytoma cells (AID 1224859)
How it was run: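 Luminescence read-out (Caspase-Glo 3/7, 30 min RT) of caspase activity in SNB-19 cells infected 6 h with ZIKV, 2 FFU/cell, after 1 h compound pretreatment; % inhibition from induction normalised to uninfected (0%) and infected (100%) wells.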

[2] = qHTS Screen of the MIPE 4.0 Collection Against Ewings Sarcoma (RDES) (AID 1259252); further: nearly all actives have a fitted effect of over 35% in size; further: potency means the concentration at half of the fitted maximal effect
How it was run: (§1)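 CellTiter-Glo luminescence after 48 h compound exposure (titration) gave viability; percent activity used DMSO-treated cells as no inhibition and medium-only wells as full inhibition. Cells grown in RPMI/5% FBS, dosed 4 h post-seeding.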

[3] = qHTS Screen of the MIPE 4.0 Collection Against Ewings Sarcoma (TC71) (AID 1259253); further: nearly all actives have a fitted effect of over 40% in size; further: potency means the concentration at half of the fitted maximal effect
How it was run: as §1

[4] = qHTS Screen of the MIPE 4.0 Collection Against Ewings Sarcoma (EW8) (AID 1259255); further: nearly all actives have a fitted effect of over 35% in size; further: potency means the concentration at half of the fitted maximal effect
How it was run: as §1

[5] = qHTS Screen of the MIPE 4.0 Collection Against Ewings Sarcoma (TC32) (AID 1259256); further: nearly all actives have a fitted effect of over 45% in size; further: potency means the concentration at half of the fitted maximal effect
How it was run: as §1

[6] = qHTS assay to identify small molecule inhibitors of chordoma cells - UCH-1 (AID 1259355); further: nearly all actives have a fitted effect of over 55% in size
How it was run: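 Seed 800 cells per well; incubate overnight at 37 C, 5% CO2. Add test compounds (15 concentrations), then the auranofin–topoisomerase-agent combination. Incubate 48hr, add CellTiter-Glo, wait 30min, read luminescence.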

[7] = qHTS assay to identify small molecule inhibitors of chordoma cells - UCH-2 (AID 1259356); further: series mostly up to about 46 µM
[8] = P-glycoprotein substrates identified in KB-8-5-11 adenocarcinoma cell line, qHTS therapeutic library screen (AID 1346987); further: nearly all actives have a fitted effect of over 65% in size; further: potency means the concentration at half of the fitted maximal effect
How it was run: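 Steps: plate 500 KB-8-5-11 cells/well in DMEM + 10% FCS (colchicine removed); pin compounds in dose-response; incubate 72 h, 37 degree C, 5% CO2; add CellTiter-Glo, 5 min; read luminescence.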

[9] = NS1 protein of Zika virus - qHTS assay to identify small molecule inhibitors in human HEK 293 cells (AID 1347053); further: nearly all actives have a fitted effect of over 55% in size; further: potency means the concentration at half of the fitted maximal effect
How it was run: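 Following 20 h seeding, HEK 293 cells took compound, then 1 h later ZIKV MR766 (MOI = 0.5). Incubation ran 24 h at 37 C before TR-FRET detection of NS1; a drop in signal indicates inhibition.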

[10] = qHTS assay for measurement of the activity of small molecule inhibitors on Zika virus induced Caspase-3 activity in human iPSC derived neural progenitor cells (hNPCs) (AID 1224857); further: nearly all actives have a fitted effect of over 65% in size
How it was run: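 hNPCs seeded 350 cells/well, cultured 16–20 h; compounds added 1 h before ZIKV (2 FFU/cell), 37 C 6 h. Caspase-Glo 3/7 luminescence after 30 min RT; % inhibition from induction scaled to uninfected (0%) and infected (100%) wells.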

[11] = Natriuretic polypeptide receptor (hNpr1) antagonism - Pilot counterscreen GloSensor control cell line (AID 1347045; calls by dose curve; further: series mostly up to about 38 µM)
How it was run: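 Luminescence was read before and 20 min after adding 50 uM SNP, which stimulates soluble guanylyl cyclase. The HEK293 cells expressing the GloSensor cGMP sensor had been preloaded with 2% reagent for 2 h and treated with compound.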

[12] = biological target: Atrial natriuretic peptide receptor 1 (Homo sapiens) (UniProt P16066); assay: Natriuretic polypeptide receptor (hNpr1) antagonism - Pilot screen (AID 1347049; calls by dose curve;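 further: agonist-evoked cGMP luminescence read 20 min after hNppA addition; series mostly up to about 58 µM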)
How it was run: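 Readout is cGMP-driven firefly luciferase luminescence in HEK293 cells carrying hNpr1 and a PDE5-domain GloSensor, read before and 20 min after 0.1 nM hNppA stimulation. Cells had 2% substrate reagent for 2 h and test compound for 30 min.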

[13] = biological target: Atrial natriuretic peptide receptor 2 (Homo sapiens) (UniProt P20594); assay: Natriuretic polypeptide receptor (hNpr2) antagonism - Pilot subtype selectivity assay (AID 1347050; calls by dose curve)
How it was run: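 Pilot selectivity screen against hNpr2: HEK293 cGMP-sensor cells are treated with LOPAC1280 compounds, then with hNppC peptide at 1 nM final. The cGMP-driven luminescence change over 20 min at room temperature is the read-out.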

[14] = biological target: Tyrosine-protein phosphatase non-receptor type substrate 1 (Homo sapiens) + Leukocyte surface antigen CD47 (Homo sapiens) (UniProt P78324+Q08722); assay: CD47-SIRPalpha protein protein interaction - LANCE assay qHTS validation (AID 1347057; active means well fitted curve in the direction sought with a large enough effect in the signal ratio, with a control signal flat, not every such curve was filed as active; the % refers to the signal ratio; further: series mostly up to about 38 µM)
How it was run: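 First, His-tagged CD47 and Eu-labelled anti-His antibody met the compound for 30 min; next, site-specifically biotinylated SIRPalpha was added for 30 min; finally streptavidin-APC was added before reading the TR-FRET ratio.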

[15] = Identifying Small Molecule Inhibitors of Pancreatic Cancer Stem Cells (SN12C, Adherent) (AID 1259358);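 further: cell survival measured after 48 h of compound exposure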
How it was run: (§2)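 Cytotoxicity read by CellTiter-Glo luminescence after 48 h compound exposure at 37C; percent activity scaled between DMSO-treated cells and cell-free wells. Spheroid formats used cells pre-formed 14 days in stem cell media on hydrogel.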

[16] = Identifying Small Molecule Inhibitors of Pancreatic Cancer Stem Cells (SN12C, Spheroid) (AID 1259360); conditions: Potency: SN12C spheroid viability
How it was run: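 Pre-formed 14-day tumor spheroids or adherent cells dosed and incubated 48 h, 37C, 5% CO2. Viability assessed by CellTiter-Glo.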

[17] = Identifying Small Molecule Inhibitors of Pancreatic Cancer Stem Cells (A278, Adherent) (AID 1259361); further: nearly all actives have a fitted effect of over 35% in size
How it was run: as §2

Chain of Tyrosine-protein phosphatase non-receptor type substrate 1 (Homo sapiens) + Leukocyte surface antigen CD47 (Homo sapiens) (P78324 whole entry, looked up): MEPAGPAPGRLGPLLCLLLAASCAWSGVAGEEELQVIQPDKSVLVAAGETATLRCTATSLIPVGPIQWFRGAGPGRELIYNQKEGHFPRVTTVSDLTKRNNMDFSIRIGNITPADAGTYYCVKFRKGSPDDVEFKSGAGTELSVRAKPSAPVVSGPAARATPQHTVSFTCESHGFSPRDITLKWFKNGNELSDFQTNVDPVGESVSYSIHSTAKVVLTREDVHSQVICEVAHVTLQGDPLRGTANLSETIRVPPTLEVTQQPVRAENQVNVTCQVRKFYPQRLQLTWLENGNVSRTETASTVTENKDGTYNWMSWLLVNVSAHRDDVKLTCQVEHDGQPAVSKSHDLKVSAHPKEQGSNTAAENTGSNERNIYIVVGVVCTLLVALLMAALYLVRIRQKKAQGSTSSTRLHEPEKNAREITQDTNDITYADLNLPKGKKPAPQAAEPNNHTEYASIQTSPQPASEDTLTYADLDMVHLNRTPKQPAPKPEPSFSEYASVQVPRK
Chain of Tyrosine-protein phosphatase non-receptor type substrate 1 (Homo sapiens) + Leukocyte surface antigen CD47 (Homo sapiens) (Q08722 whole entry, looked up): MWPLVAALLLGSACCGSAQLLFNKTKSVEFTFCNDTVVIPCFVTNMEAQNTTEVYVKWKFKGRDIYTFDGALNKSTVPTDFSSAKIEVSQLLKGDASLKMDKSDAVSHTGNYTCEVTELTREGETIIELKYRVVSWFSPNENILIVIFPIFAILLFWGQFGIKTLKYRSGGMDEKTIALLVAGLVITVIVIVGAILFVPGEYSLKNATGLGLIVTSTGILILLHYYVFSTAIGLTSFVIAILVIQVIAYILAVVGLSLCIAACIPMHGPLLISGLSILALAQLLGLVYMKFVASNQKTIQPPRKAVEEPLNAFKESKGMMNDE
Chain of Atrial natriuretic peptide receptor 1 (Homo sapiens) (P16066 whole entry, looked up): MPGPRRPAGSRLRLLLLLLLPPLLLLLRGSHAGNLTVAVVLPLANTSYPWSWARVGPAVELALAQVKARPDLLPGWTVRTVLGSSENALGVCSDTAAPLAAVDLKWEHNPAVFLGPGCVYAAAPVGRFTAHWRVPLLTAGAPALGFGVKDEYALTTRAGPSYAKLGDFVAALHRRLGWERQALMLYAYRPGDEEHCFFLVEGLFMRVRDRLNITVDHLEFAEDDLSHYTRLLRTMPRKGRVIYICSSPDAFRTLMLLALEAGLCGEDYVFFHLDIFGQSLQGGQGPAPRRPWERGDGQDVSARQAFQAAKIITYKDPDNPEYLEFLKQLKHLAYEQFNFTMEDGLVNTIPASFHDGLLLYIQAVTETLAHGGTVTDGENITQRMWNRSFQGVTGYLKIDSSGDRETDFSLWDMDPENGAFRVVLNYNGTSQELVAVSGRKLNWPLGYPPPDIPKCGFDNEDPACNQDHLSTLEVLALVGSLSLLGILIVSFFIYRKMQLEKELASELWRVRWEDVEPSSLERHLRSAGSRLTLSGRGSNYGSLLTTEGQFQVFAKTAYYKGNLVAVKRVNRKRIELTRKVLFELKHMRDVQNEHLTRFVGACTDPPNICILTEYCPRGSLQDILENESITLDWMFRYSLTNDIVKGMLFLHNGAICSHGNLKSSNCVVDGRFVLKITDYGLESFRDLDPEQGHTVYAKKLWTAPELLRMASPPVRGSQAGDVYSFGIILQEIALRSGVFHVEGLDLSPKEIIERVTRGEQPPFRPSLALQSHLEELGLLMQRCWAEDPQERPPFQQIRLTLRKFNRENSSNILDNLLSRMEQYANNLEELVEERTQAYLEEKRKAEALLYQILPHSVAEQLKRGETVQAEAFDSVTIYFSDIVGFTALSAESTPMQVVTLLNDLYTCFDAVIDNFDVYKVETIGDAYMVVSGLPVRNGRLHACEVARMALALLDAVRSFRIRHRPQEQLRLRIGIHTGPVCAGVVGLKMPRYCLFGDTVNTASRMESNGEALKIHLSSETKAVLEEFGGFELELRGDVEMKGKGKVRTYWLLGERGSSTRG
Chain of Atrial natriuretic peptide receptor 2 (Homo sapiens) (P20594 whole entry, looked up): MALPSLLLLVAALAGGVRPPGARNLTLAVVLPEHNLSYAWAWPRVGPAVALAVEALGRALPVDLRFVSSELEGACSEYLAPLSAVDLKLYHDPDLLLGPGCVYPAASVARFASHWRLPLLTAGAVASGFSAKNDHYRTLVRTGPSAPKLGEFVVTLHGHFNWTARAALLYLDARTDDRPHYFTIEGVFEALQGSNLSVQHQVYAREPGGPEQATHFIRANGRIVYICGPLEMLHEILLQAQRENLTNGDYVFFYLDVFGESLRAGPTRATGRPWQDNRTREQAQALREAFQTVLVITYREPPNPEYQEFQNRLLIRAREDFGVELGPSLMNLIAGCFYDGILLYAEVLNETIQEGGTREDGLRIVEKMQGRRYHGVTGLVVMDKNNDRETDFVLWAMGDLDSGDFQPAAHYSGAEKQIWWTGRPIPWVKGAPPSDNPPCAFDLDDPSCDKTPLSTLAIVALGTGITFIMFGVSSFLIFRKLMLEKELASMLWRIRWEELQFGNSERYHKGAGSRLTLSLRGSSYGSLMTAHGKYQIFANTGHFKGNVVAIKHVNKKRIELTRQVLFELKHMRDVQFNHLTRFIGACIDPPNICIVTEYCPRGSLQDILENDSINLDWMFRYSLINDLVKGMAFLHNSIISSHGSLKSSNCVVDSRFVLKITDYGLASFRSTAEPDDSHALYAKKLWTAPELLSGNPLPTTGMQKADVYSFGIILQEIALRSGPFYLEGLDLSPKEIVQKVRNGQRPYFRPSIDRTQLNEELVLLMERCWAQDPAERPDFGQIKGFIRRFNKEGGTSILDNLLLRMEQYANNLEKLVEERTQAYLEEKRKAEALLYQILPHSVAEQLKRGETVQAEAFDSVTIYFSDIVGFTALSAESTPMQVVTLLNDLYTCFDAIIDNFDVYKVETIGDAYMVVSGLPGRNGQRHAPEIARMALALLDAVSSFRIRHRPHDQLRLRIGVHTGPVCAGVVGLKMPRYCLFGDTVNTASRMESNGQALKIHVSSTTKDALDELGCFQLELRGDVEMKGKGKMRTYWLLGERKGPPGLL

| Structure (SMILES) | Potency [1] | Potency [2] | Potency [3] | Potency [4] | Potency [5] | Potency [6] | Potency [7] | Potency [8] | Potency [9] | Potency [10] | Potency [11] | Potency [12] | Potency [13] | outcome [14] | Potency [15] | Potency [16] | IC50 (viability decrease) [17] |
| --- | --- | --- | --- | --- | --- | --- | --- | --- | --- | --- | --- | --- | --- | --- | --- | --- | --- |
| Cc1noc(NS(=O)(=O)c2ccc(N)cc2)c1C | inactive | inactive | inactive | inactive | inactive | inactive | inactive | inactive | inactive |  |  |  |  |  |  |  |  |
| COc1nc(N)nc2c1ncn2[C@@H]1O[C@H](CO)[C@@H](O)[C@@H]1O |  | 20.9 µM (active) | inactive | inactive | inactive | inactive | inactive | inactive | inactive | inactive |  |  |  |  |  |  |  |
| Nc1nc(N)c2nc(CNc3ccc(C(=O)NC(CCC(=O)O)C(=O)O)cc3)cnc2n1 (configuration not stated) | inactive | 0.0166 µM (active) | 0.0132 µM (active) |  | 0.0332 µM (active) | inactive |  | 37.2 nM (active) | inactive | inactive | inactive | inactive | inactive | inactive |  |  |  |
| CCCCS(=N)(=O)CCC(N)C(=O)O (configuration not stated) |  | 14.8 µM (active) | inactive | inactive | inactive |  |  |  | inactive | inactive | inactive | inactive | inactive | inactive |  |  |  |
| CC(=O)[C@H]1CC[C@H]2[C@@H]3CCC4=CC(=O)CC[C@]4(C)[C@H]3CC[C@]12C |  | 3.32 µM (active) | 3.32 µM (active) | 9.35 µM (active) | 3.72 µM (active) |  |  | 11800 nM (active) | inactive | inactive |  |  | inactive | inactive |  |  |  |
| N=C(N)c1ccc(OCCCCCOc2ccc(C(=N)N)cc2)cc1 |  | 18.7 µM (active) | 8.33 µM (active) | 14.8 µM (active) |  | inactive | inactive | inactive | inactive | inactive |  |  |  |  |  |  |  |
| CCN(CC)CC#CCOC(=O)C(O)(c1ccccc1)C1CCCCC1 (configuration not stated) |  | inactive | inactive | inactive | inactive | inactive | inactive | inactive | inactive | inactive |  | inactive | inactive |  |  |  |  |
| O=S(=O)(c1cccc2cnccc12)N1CCCNCC1 | inactive | 26.4 µM (active) |  | inactive | inactive | inactive | inactive |  | inactive | inactive |  |  |  |  |  |  |  |
| CNC1CCCN(c2c(F)cc3c(=O)c(C(=O)O)cn(C4CC4)c3c2OC)C1 (configuration not stated) |  | 14.8 µM (active) | 18.7 µM (active) |  | 20.9 µM (active) | inactive | inactive | inactive | inactive | inactive |  |  |  |  |  |  |  |
| CCC(C)(C)c1ccc(CC(C)CN2C[C@@H](C)O[C@@H](C)C2)cc1 (some centres not stated) |  | inactive | inactive | inactive | inactive | inactive | inactive | inactive | inactive | inactive |  |  |  |  |  |  |  |
| CCN(CC)CCn1c(=O)c(Cc2ccc(OC)cc2)nc2ccccc21 |  | inactive | inactive | inactive | inactive |  |  | inactive | inactive | inactive |  | inactive |  | inactive | inactive | inactive | inactive |
| Cc1nnc(NS(=O)(=O)c2ccc(N)cc2)s1 |  | 14.8 µM (active) | 10.5 µM (active) | 13.2 µM (active) |  | inactive | inactive |  | inactive | inactive |  |  |  |  |  |  |  |
| CC1=CC(=O)c2ccccc2C1=O | inactive | 18.7 µM (active) | 26.4 µM (active) |  | 26.4 µM (active) |  | inactive | inactive | inactive | inactive |  |  |  |  |  |  |  |
| Cc1ccnc2c1NC(=O)c1cccnc1N2C1CC1 |  | inactive | inactive | inactive | inactive | inactive | inactive | inactive | inactive | inactive |  |  |  |  |  |  |  |
| CCCCc1oc2ccc(NS(C)(=O)=O)cc2c1C(=O)c1ccc(OCCCN(CCCC)CCCC)cc1 |  | 23.5 µM (active) | 20.9 µM (active) | 16.6 µM (active) | 20.9 µM (active) |  |  | 26.4 µM (active) and 16.4 µM (active) | 11.8 µM (active) | inactive |  |  |  |  |  |  |  |
| CCOC(=O)c1ccc(C#Cc2ccc3c(c2)C(C)(C)CCS3)nc1 |  | inactive | inactive | inactive | inactive | inactive | inactive | inactive | inactive | inactive |  |  |  |  |  |  |  |
| CC1=C(C(=O)O)N2C(=O)[C@@H](NC(=O)C(N)c3ccccc3)[C@H]2SC1 (some centres not stated) |  | inactive | inactive | inactive | inactive |  |  |  | inactive | inactive | inactive | inactive | inactive | inactive |  |  |  |
| CC(C)NCC(O)c1ccc(NS(C)(=O)=O)cc1 (configuration not stated) |  | 5.9 µM (active) | 16.6 µM (active) | 16.6 µM (active) |  | inactive | inactive | inactive | inactive | inactive | inactive | inactive | inactive | inactive |  |  |  |
